# Laboratory results from the supplement of paper PMC8387472.
# Legend:
# Test in all cases: fraction of microhomology deletions among edited reads; higher = more MH deletions
# Settings in all cases: mESC; 2uM; 72 h treatment, harvest day 5
# Rifapentine = compound: CO[C@H]1/C=C/O[C@@]2(C)Oc3c(C)c(O)c4c(O)c(c(/C=N/N5CCN(C6CCCC6)CC5)c(O)c4c3C2=O)NC(=O)/C(C)=C\C=C\[C@H](C)[C@H](O)[C@@H](C)[C@@H](O)[C@@H](C)[C@H](OC(C)=O)[C@@H]1C [Rifapentine]
# [1] = compound: COc1ccccc1-c1cc(Nc2cccc(CS(N)(=O)=O)c2)ncn1
# [2] = compound: C[C@@H]1CN(CC(=O)Nc2ccc3c(c2)Cc2cccc(-c4cc(=O)cc(N5CCOCC5)o4)c2S3)C[C@H](C)O1
# [3] = compound: Cc1cc(C)nc(SCC(=O)Nc2ncc(Cc3cccc4ccccc34)s2)n1
# [4] = compound: Cc1cccc(CC(=O)N2CCc3c2ccc(-c2cn(C)c4ncnc(N)c24)c3F)n1
# [5] = compound: NC(=O)c1ccc2nc(-c3ccc(Oc4ccc(Cl)cc4)cc3)[nH]c2c1 [Chk 2 inhibitor II (BML-277)]
# Tucidinostat (Chidamide) = compound: Nc1cc(F)ccc1NC(=O)c1ccc(CNC(=O)/C=C/c2cccnc2)cc1 [Tucidinostat (Chidamide)]
# Pemetrexed = compound: Nc1nc2[nH]cc(CCc3ccc(C(=O)N[C@@H](CCC(=O)O)C(=O)O)cc3)c2c(=O)[nH]1 [Pemetrexed]
# [6] = compound: Nc1ncnc2c1c(-c1cnc3[nH]ccc3c1)nn2C1CCCC1
# [7] = compound: O=C(c1cccc(Cl)c1F)N1CCN(Cc2cccc(Nc3nccs3)n2)CC1
Target,fraction of microhomology deletions among edited reads (Rifapentine),fraction of microhomology deletions among edited reads [1],fraction of microhomology deletions among edited reads [2],fraction of microhomology deletions among edited reads [3],fraction of microhomology deletions among edited reads [4],fraction of microhomology deletions among edited reads [5],fraction of microhomology deletions among edited reads (Tucidinostat (Chidamide)),fraction of microhomology deletions among edited reads (Pemetrexed),fraction of microhomology deletions among edited reads [6],fraction of microhomology deletions among edited reads [7]
"41.0 (DMSO control at this site: 1-bp insertion 0.022, MH deletion 0.754, edited 0.115) AAAGAGACAGCAGGTATGAATCCATCTTCCTGACCCTTGGGACCAGCCGGGGCAGTGAAGC",0.699,0.733,0.67,0.703,0.715,0.742,0.709,0.678,0.722,0.694
"4.0 (DMSO control at this site: 1-bp insertion 0.146, MH deletion 0.523, edited 0.125) ACGCCTTAGTGCACGAGTGACGGGATAATGTGGTCTCAGGTAATTGATAGGCTTCCAACTT",0.592,0.535,0.319,0.545,0.492,0.575,0.482,0.504,0.501,0.475
"2.0 (DMSO control at this site: 1-bp insertion 0.364, MH deletion 0.356, edited 0.125) GGTGCCCCCGAGACCTACGCGAACCGAAATCGATGTCCGGTGCGCAAGCAGGGCTGGCGTC",0.417,0.327,0.123,0.378,0.3,0.397,0.303,0.408,0.262,0.256
"31.0 (DMSO control at this site: 1-bp insertion 0.315, MH deletion 0.329, edited 0.026) ACCTCCACAGGCTGGGTGGCCCGGAGGCTGGGCGGCCCGGAGGCTGGGCTGGGCGAGTATC",0.467,0.487,–,0.512,–,–,0.459,0.605,0.333,0.391
46.0 TTAAGAGCAATGTTCACGCAACTTGAAATTATATCTGTGGTCTTCAAATTGTCTTTTGTCA,0.417,–,–,–,–,–,0.327,0.431,0.497,–
"45.0 (DMSO control at this site: 1-bp insertion 0.017, MH deletion 0.666, edited 0.101) TTACACAGCATGAACTGCTAGGTGATGATGTCAGATTCGGTTTTACTAACTTCTCCAAAAA",0.624,0.614,0.515,0.608,0.655,0.617,0.624,0.574,0.54,0.598
"38.0 (DMSO control at this site: 1-bp insertion 0.063, MH deletion 0.487, edited 0.17) GGGCTGGGTGCTAAAATGAGGAGCTCCAAGAAGACTGAGGTGAACCTGGAGGCCCCTGAGC",0.507,0.46,0.441,0.483,0.495,0.495,0.458,0.548,0.432,0.439
"29.0 (DMSO control at this site: 1-bp insertion 0.084, MH deletion 0.745, edited 0.133) TTGATGAACTTCCTCTTCTTCTCATGTCTCCGGTCTCCGGTAGGCCACGTGCATGGCCACT",0.751,0.667,0.482,0.692,0.702,0.741,0.686,0.691,0.696,0.662
"0.0 (DMSO control at this site: 1-bp insertion 0.463, MH deletion 0.339, edited 0.14) AGGATTACCGAGACCTACGCGAACCGAAATCGCTGTCCGGTGCGCAAGCAGGGCTGGCGTC",0.37,0.294,0.108,0.304,0.291,0.331,0.275,0.346,0.23,0.201
